Assay results: PubChem BioAssay (NCATS)
Results filed as inconclusive are left out. Where a call stands in place of a potency, no number is given. Calls of active or inactive are those of the source. The call rests on the fitted dose curve; in most records, active means well fitted cell-killing curve with a large enough effect; inconclusive means small, poorly fitted or top-dose-only effect, or effect the other way; inactive means flat fitted curve, though single readings scatter.

tested on: CASKI; test: Primary qHTS to identify gynecologic anti-cancer compounds using libraries of approved drugs and bioactive compounds (AID 1345084); details: Gynecologic cancer cell panel viability, ATPlite luminescence, 48 h; series mostly up to 57.5 µM; further: nearly all actives have a fitted effect of over 55% in size
How it was run: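 Cell viability after 48 h drug treatment, ATPlite luminescence readout; five doses.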
Potency means the concentration at half of the fitted maximal effect.

Structure (SMILES) | Potency
CC(=O)N1N=C(c2ccc(N)cc2)c2cc3c(cc2C[C@H]1C)OCO3 | inactive
COC(=O)[C@]12CCCC(C)(C)C1CCc1cc(C(C)C)c(O)c(O)c12 (stereo not given in full) | inactive
COc1ccc(CN(C(=O)[C@@H](N)Cc2c(C)cc(C(N)=O)cc2C)[C@@H](C)c2ncc(-c3ccccc3)[nH]2)cc1C(=O)O | inactive
C=CC/C=C\C/C=C\CCCCCCCc1cc(O)cc(O)c1 | inactive
CN1C2CCC1CC(OC(=O)N1Cc3ccccc3NC1=O)C2 (stereo not given) | inactive
COC(=O)CC1CC2(C(=O)c3c(O)cccc3C2(O)C(=O)OC)C(C)O1 (stereo not given) | inactive
c1cncc(OC[C@@H]2CCN2)c1 | inactive
Cc1c(Cl)c(OCC(=O)N2CCN(C)CC2)nc2sc(C(=O)NC3CC3)c(N)c12 | inactive
CN1CCc2cc3c(cc2C1C1OC(=O)c2c1ccc1c2OCO1)OCO3 (stereo not given) | inactive
C#CCO[C@H]1CN2CCC1CC2 | inactive
CC1CCCC(O)CC(=O)Cc2cc(O)cc(O)c2C(=O)O1 (stereo not given) | inactive
COc1ccsc1CNCC[C@@]1(c2ccccn2)CCOC2(CCCC2)C1 | inactive
C1=C(c2cnc[nH]2)c2ccsc2CC1 | inactive
CC1=CC2(O)/C=C/C(C)(O)C(O)C(O)/C=C/C(=O)OC23C(=O)NC(CC(C)C)C3C1C (stereo not given) | inactive
C/C=C1/CN2CC[C@]34C(=Nc5ccc(OC)cc53)C2C[C@@H]1C4(CO)C(=O)OC (stereo not given in full) | inactive
Cc1cccc(NC(=O)N[C@H]2CN(C)c3ccccc3C(c3ccccc3)=N2)c1 | inactive
Oc1ccc2c3c1O[C@H]1c4[nH]c5c(N=C=S)cccc5c4C[C@@]4(O)[C@@H](C2)N(CC2CC2)CC[C@]314 | inactive
CO[C@@H]1[C@H](O)[C@@H](O[C@@H]2C[C@H]3CC[C@@H]4C(CC[C@]5(C)[C@@H](C6=CC(=O)OC6)CC[C@]45O)[C@@]3(C)[C@H](O)C2)O[C@H](C)[C@@H]1O (stereo not given in full) | 1260 nM (active)
C[C@@H]1CCC/C=C/[C@H]2C[C@@H](O)C[C@@H]2[C@@H](O)/C=C/C(=O)O1 | 1260 nM (active)
C[C@]12CCC(=O)C=C1CC[C@@H]1[C@@H]2[C@@H](O)C[C@]2(C)C(=O)CC[C@@H]12 | inactive
CCC(C)(O)C1(C(=O)O)COC(=O)C1 (stereo not given) | inactive
COC(=O)C1=COC(C)C2CN3CCC4(C(=O)Nc5ccccc54)C3CC12 (stereo not given) | inactive
CC1(C)C(=O)N(c2ccc(C#N)c(C(F)(F)F)c2)C(=O)N1CCCCO | inactive
O=C1N[C@@H](Cc2ccccc2)CN2CCCC[C@@H]12 | inactive
CN1C(=O)CN=C(c2ccccc2Cl)c2cc(Cl)ccc21 | inactive
